Values joined by “and” are separate entries in the source; they are usually repeats but may differ in a detail not shown here. Equal entries are not always repeated. Hit rate of the full screen: of about 390,000 compounds, about 4,000 (1%) were called active. A call without a number means that no potency is given here. Another 4% or so got no clear call; they are omitted. Many of the other results were omitted from the sample, so actives are more common in it than they were. Unmarked numbers belong to inactive results. Calls follow the shape of the dose curve; as a rule, active = well fitted inhibition curve with a large enough effect; inconclusive = small, poorly fitted or top-dose-only effect; inactive = no such curve, though single readings can be large or run the other way.
Potency is read from the fitted curve at half-maximal effect.

Chain of Thioredoxin reductase 1, cytoplasmic (Rattus norvegicus) (O89049 whole entry, looked up): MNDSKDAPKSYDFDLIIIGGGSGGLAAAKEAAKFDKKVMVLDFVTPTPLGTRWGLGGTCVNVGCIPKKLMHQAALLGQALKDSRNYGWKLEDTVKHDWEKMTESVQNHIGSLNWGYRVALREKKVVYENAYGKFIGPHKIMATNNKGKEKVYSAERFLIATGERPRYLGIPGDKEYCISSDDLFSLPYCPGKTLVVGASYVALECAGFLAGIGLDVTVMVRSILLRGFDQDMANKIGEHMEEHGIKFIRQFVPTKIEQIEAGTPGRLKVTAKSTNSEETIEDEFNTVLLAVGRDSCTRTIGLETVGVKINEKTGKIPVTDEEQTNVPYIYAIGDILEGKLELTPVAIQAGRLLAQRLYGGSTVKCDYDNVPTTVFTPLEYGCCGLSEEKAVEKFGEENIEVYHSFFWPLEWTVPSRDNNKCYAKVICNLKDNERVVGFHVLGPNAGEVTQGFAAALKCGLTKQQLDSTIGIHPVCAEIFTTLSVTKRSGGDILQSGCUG

This assay addresses Thioredoxin reductase 1, cytoplasmic (Rattus norvegicus) (UniProt O89049). Kind of assay: qHTS Assay for Inhibitors of Mammalian Selenoprotein Thioredoxin Reductase 1 (TrxR1): qHTS. Also: nearly all actives have a fitted effect of over 65% in size. As to conditions: recombinant rTrxR1, NADPH fluorescence consumption, selenite substrate; series mostly up to 114 µM. From the text:
The selenoprotein thioredoxin reductase (TrxR; EC 1.8.1.9) is a FAD containing homodimeric pyridine nucleotide-disulfide oxidoreductase with many cellular roles. Together with NADPH and its prime substrate thioredoxin (Trx), the enzyme forms the core of the Trx system. The mammalian Trx system exerts a wide spectrum of functions including redox regulation, antioxidant defense, regulation of transcription factors as well as support of cell growth and replication. Many of these functions involve the reduction of Trx, which may subsequently reduce a number of different substrates including ribonucleotide reductase, peroxiredoxins or NFkB. Mammalian TrxR itself also has a broad substrate specificity, reducing both protein and non-protein substrates, including low molecular weight compounds such as dehydroascorbate, lipoic acid, ubiquinone, and juglone. In addition, several drugs in clinical use for anticancer treatment are indeed known to target TrxR1.
This BioAssay is a validation of an NADPH fluorescence-based, dual-purpose qHTS rTrxR1 assay designed to find potential inhibitors and substrates of rTrxR1. For this particular BioAssay, actives are potential inhibitors. See related BioAssay for substrate data deposition.
NIH Molecular Libraries Probe Production Network [MLPCN]
NIH Chemical Genomics Center [NCGC]
Assay Provider: Elias Arner, Karolinska Institute
Assay protocol: 2 uL of reagents (buffer in column 4 as negative control and 90 nM rTrxR1 in columns 1-3 and 5-48) were dispensed into Greiner black solid-bottom 1,536-well assay plates, followed by 1 uL of NADPH (400 uM final concentration) to each well. The plates were centrifuged at 1000 rpm for 15 seconds and subsequently incubated for 5 min at room temperature (~22 deg C) to allow for rTrxR1 reduction. Compounds (23 nL) were then transferred via Kalypsys pin tool equipped with 1536-pin array (10 nL slotted pins, V&P Scientific, San Diego, CA). In addition, a duplicate 2-fold serial dilution of the control compounds auranofin, a known gold-based TrxR1 inhibitor, and juglone (5-hydroxy-1,4-naphthoquinone), a natural TrxR1 substrate, were pin-transferred to columns 2 and 3, respectively. After incubation for 15 min at room temperature (~22 deg C), 1 uL of selenite (400 uM final concentration) were dispensed to each well. The plate was immediately transferred to a ViewLux high-throughput CCD imager (PerkinElmer), wherein kinetic measurements of NADPH fluorescence (Ex 340 nm, Em 450 nm) were acquired (8 minute kinetic read, see Table 1). Read 1 was utilized to assess the capacity of a compound to serve as an rTrxR1 substrate, i.e. a decrease in NADPH fluorescence compared to the no-compound background is an indication of a substrate behavior for that particular compound. For inhibitory activity of a compound, delta values, computed as the difference in fluorescence intensity between the first and last reads of an 8-minute time kinetic window, were used. All reagents were diluted in an assay buffer consisting of 50 mM Tris-HCl, pH 7.5, 2 mM EDTA, and 0.01% Tween-20.
Throughout the screen, reagent bottle and all liquid lines were made light-tight to minimize reagent degradation. All screening operations were performed on a fully integrated robotic system (Kalypsys, San Diego, CA) containing one RX-130 and two RX-90 anthropomorphic robotic arms (Staubli, Duncan, SC). Library plates were screened starting from the lowest and proceeding to the highest concentration, and a 'double-pinning' step of the highest concentration was required to access higher concentrations of compounds. Vehicle-only plates, with DMSO being pin-transferred to the columns 5-48, were inserted uniformly at the beginning and the end of each library in order to monitor and record any shifts in the background, which can be affected by reagent dispensers or loss in enzyme activity over time. […]
In the case of `Cc1cccc(Cn2cccc(C(=O)Nc3ccc4c(c3)OCCO4)c2=O)c1`, the Potency result was “inactive”. Same read-out and setting: to `C[C@@H]1C[C@@H]2O[C@H]2/C=C\C=C\C(=O)Cc2c(Cl)c(O)cc(O)c2C(=O)O1` belongs 12.6 µM (active); to `COc1ccc(-c2nc(CS(=O)CC(=O)N3CCC4(CC3)OCCO4)c(C)o2)cc1` (centres undefined), 7.08 µM (active). In the case of `O=C(O)C1C2CCC(O2)C1C(=O)O` (centres undefined), the Potency entry is “inactive”.

`C=CCN(CC=C)C(=O)Nc1ccc(OCC)cc1`: the Potency result was “inactive”. Still for that read-out and setting: under `COc1ccc(NC(=O)c2cn(CCC#N)nc2-c2ccc([N+](=O)[O-])cc2)cc1` stands “inactive”; under `CC(C)(C)c1ccc(CN2C(=O)CN=C(c3ccccc3)c3ccccc32)cc1`, “inactive”. Still for that read-out and setting: under `CCN1C(=O)C(=Cc2c(C)n(CC(=O)NCC3CCCO3)c3ccccc23)C(=O)N(CC)C1=S` (centres undefined) stands 11.2 µM (active); under `CO[C@H]1[C@@H](O)[C@@H](C)O[C@H](O[C@H]2[C@H](Oc3cccc4c(O)c5c(=O)oc6ccc(C)c7c(=O)oc(c34)c5c67)O[C@H](C)[C@H](O)[C@@H]2O)[C@@H]1O`, “inactive”; under `COc1ccc(-n2c(-c3ccccc3)nc3ccccc3c2=O)cc1`, “inactive”. With `c1cncc(CNCCc2c[nH]c3ccccc23)c1`, the Potency result was “inactive”. Same read-out and setting: under `O=c1c2ccccc2nc(/C=C/c2ccco2)n1-c1ccccc1O` stands 15.8 µM (active); under `OCC#CC[N+]1(CC#Cc2ccccc2)CCCC1`, “inactive”. On the same count and under the same terms, to `Cc1ncsc1CCCl` belongs “inactive”; to `O=C(O)/C=C/c1ccc2c(c1)OCO2`, “inactive”. For `CC[C@H]1CN2CCc3cc(OC)c(OC)cc3[C@@H]2C[C@@H]1C[C@H]1NCCc2cc(OC)c(OC)cc21`, the Potency entry is “inactive”. Still for that read-out and setting: under `O=C(COC(=O)Cc1ccccc1)Nc1ccc(F)cc1` stands “inactive”; under `Cn1cc(/C=C/c2nc3ccccc3c(=O)n2-c2ccccc2)c2ccccc21`, “inactive”. On the same count and under the same terms, to `CCC(=O)c1ccc(OCC(=O)N2CCN(CC(=O)Nc3ccc(C)cc3)CC2)cc1` belongs “inactive”; to `COc1ccc(OC)c(NC(=O)Cn2c(=O)oc3ccccc32)c1`, “inactive”; to `C[N+]1(C)CCOC(O)(c2ccc(-c3ccc(C4(O)C[N+](C)(C)CCO4)cc3)cc2)C1` (centres undefined), “inactive”. On the same count and under the same terms, under `Cc1ccnc(-n2c(C)cc(/C=C3\C(=O)NC(=S)N(C)C3=O)c2C)c1` stands 35.5 µM (active); under `ClCCN(CCCl)c1ccc(C=Nc2ccc(/C=C/c3ccnc4ccccc34)cc2)cc1`, “inactive”.

On to `CC(=O)c1ccc(OC(NC(=O)Cc2ccccc2)C(Cl)(Cl)Cl)cc1` (centres undefined), for which the Potency was 10 µM (active). On to `Cc1ccc2c(c1)=C/C(=C\c1c(O)[nH]c(=O)[nH]c1=O)C(=O)N=2`, for which the Potency is 10 µM (active). Still for that read-out and setting: to `COc1cc(Cl)ccc1Nc1ncc(C(=O)N2CCN(c3ccccc3OC)CC2)c2ccccc12` belongs “inactive”. On the same count and under the same terms, to `CCC(=NCc1ccco1)c1c(O)n(Cc2ccccc2)c(=O)[nH]c1=O` belongs 14.1 µM (active); to `c1ccc(CCNC2CCCCCC2)cc1`, “inactive”. The same measure, in the same setting: under `CCOc1ccc(-c2cc(C)n3nc(C(=O)Nc4ccc(C)c(C)c4)cc3n2)cc1` stands “inactive”. On to `CCC(C)n1c(O)c(/C=N/Nc2nc3c(c(=O)n(C)c(=O)n3C)n2C)c(=O)[nH]c1=S` (centres undefined), for which the activity change, negative = inhibition is 12% [at 11.4 µM].

As to `COc1ccccc1N=Nc1c(O)[nH]c(=S)[nH]c1=O`, the Potency result is “inactive”. Still for that read-out and setting: to `CCOc1ccc(C2SCC(=O)Nc3c2c(C)nn3C2CCOC(C)(C)C2)cc1` (centres undefined) belongs “inactive”; to `COCCNC(=O)CN1C2CCC1CC(O)(c1cccnc1)C2` (centres undefined), “inactive”; to `CCOC(=O)c1ncn2c1[C@@H]1CCCN1C(=O)c1cc(OC)ccc1-2`, “inactive”. Same read-out and setting: under `C=CCN1CCC23c4c5ccc(O)c4O[C@H]2C(=O)CC[C@@]3(O)C1C5` (some centres undefined) stands “inactive”. On the same count and under the same terms, under `O=C(O)C1CSC(c2cccnc2)N1` (centres undefined) stands “inactive”; under `CC[C@H]1CC2CN3CCc4c([nH]c5ccccc45)C(C(=O)OC)(C2)C13` (some centres undefined), “inactive”; under `C=CCN1C(=O)NC(=O)/C(=C/c2ccc(OCC(=O)Nc3ccc(C)cc3)cc2)C1=O`, 20 µM (active).

Consider `COc1cc([C@@H]2c3cc4c(cc3[C@H](OC(C)=O)[C@H]3COC(=O)[C@H]23)OCO4)cc(OC)c1OC`, for which the Potency result was “inactive”.

Consider `CCOc1ccc(CN(CCCl)CCCl)cc1C(=O)OC`, for which the Potency was 15.8 µM (active). Regarding `O=[N+]([O-])c1ccc(Cl)c(Cl)c1`, the Potency result was “inactive”. As for `CN(C)CCCN=Cc1c(O)n(Cc2ccco2)c(=O)[nH]c1=O`, the Potency entry is “inactive”. Same read-out and setting: under `O=C(CN1CCCC1=O)NCCc1ccccc1` stands “inactive”; under `CCOP(=O)(OCC)C(NC(=O)c1ccc(OC)cc1)C(Cl)(Cl)Cl` (centres undefined), “inactive”; under `O=C1CC(=O)N(Cc2ccccc2)C(=O)N1CCCCCCN1C(=O)CC(=O)N(Cc2ccccc2)C1=O`, 2.82 µM (active).

For the molecule `CCC1(C)CC(=O)NC1=O` (centres undefined), the Potency entry is “inactive”. On the same count and under the same terms, to `COCc1cc(OC(=O)N(C)C)nc(-c2ccc(C)c(Cl)c2)n1` belongs “inactive”; to `O=C1NC(=O)N(c2ccccc2)C(=O)/C1=C/c1ccc([N+](=O)[O-])s1`, 22.4 µM (active); to `Cc1cc(C=C2C(=O)NC(=O)NC2=O)c(C)n1-c1ccncc1`, “inactive”. Same read-out and setting: under `COC(=O)C1=C(c2cc3ccccc3s2)C[C@@H]2CC[C@H]1N2C(=O)NCCO` stands “inactive”; under `CCNc1nc2[nH]c(=O)c3c(c2s1)OC(N)=C(C#N)C3c1cccs1` (centres undefined), “inactive”; under `Cc1ccccc1NC(=O)COC(=O)c1cc(C)n(C2CC2)c1C`, “inactive”. As for `O=C(Cn1c(=O)n(CC2CS2)c2ccccc21)N1CCCCC1` (centres undefined), the Potency result was “inactive”. On the same count and under the same terms, under `CC(=O)NBr` stands “inactive”; under `O=c1[nH]c(O)c(C=Nc2cc(F)cc(F)c2)c(=O)[nH]1`, “inactive”; under `COC(=O)C1=C(c2ccc(C(C)=O)cc2)C[C@@H]2CC[C@H]1N2C(=O)NCCNC(C)=O`, “inactive”. With `O=C1NC(=O)C(Cc2ccccc2)C(=O)N1`, the activity change, negative = inhibition is -9.71% [at 2.29 µM].

Take `CCCCCCN=C(CC)c1c(O)n(CCCC)c(=O)[nH]c1=O`: the Potency result was “inactive”.

`CC1=CC(=Cc2sc3ccccc3[n+]2C)C=C(C)O1`: the Potency entry was “inactive”. Same read-out and setting: to `CC(C)c1c(CN(C)C(C)Cc2ccccc2)n(C)n(-c2ccccc2)c1=O` (centres undefined) belongs “inactive”; to `Cc1ccc(-n2c(C)cc(/C=C3\C(=O)NC(=O)N(C)C3=O)c2C)cc1C`, “inactive”; to `CC1CCC(N(C)C2CCN(C)CC2)CC1` (centres undefined), “inactive”. For the molecule `N#Cc1c(Cl)c(Cl)c(Cl)c(C#N)c1Cl`, the Potency was 0.282 µM (active). Same read-out and setting: under `COc1ccc(NC(=O)N2CCC3(CC2)OCCO3)c(OC)c1` stands “inactive”.

`CCCCN1C2CCC1CC(OC(c1ccc(F)cc1)c1ccc(F)cc1)C2` (centres undefined): the Potency entry was “inactive”. Take `COc1ccc2[nH]c3c(c2c1)CCN[C@H]3C`: the Potency result was “inactive”. Still for that read-out and setting: to `O=P1(Oc2ccccc2)CC(O)C(O)C(COCc2ccccc2)O1` (centres undefined) belongs “inactive”; to `CC(=O)c1c(O)c(C)c(O)c(Cc2c(O)c3c(c(C(=O)/C=C/c4ccccc4)c2O)OC(C)(C)C=C3)c1O`, 28.2 µM (active) and 11.2 µM (active). Still for that read-out and setting: under `O=c1c2ccccc2nc(/C=C/c2ccc(F)cc2)n1-c1ccccc1O` stands “inactive”; under `Cc1ccc(Cn2c(C)c3cnn(CC(=O)N4CCC5(CC4)OCCO5)c(=O)c3c2C)cc1`, “inactive”. Still for that read-out and setting: to `COC(=O)C1=C(c2ccc(F)cc2OCc2ccccc2)C[C@@H]2CC[C@H]1N2C(=O)NCc1ccc(Cl)cc1` belongs “inactive”; to `CC(=O)Nc1ccc(C(=O)C(Cc2ccccc2)N(C)C)cc1` (centres undefined), “inactive”; to `O=C1N=c2ccccc2=C/C1=C\c1c(O)[nH]c(=S)[nH]c1=O`, 17.8 µM (active). In the case of `COC1=C[C@@H]2[C@@H]3Cc4ccc(OC)c(O)c4[C@]2(CCN3C)CC1=O`, the Potency result is “inactive”. Still for that read-out and setting: to `CC(=O)Cc1ccc(OC(C)C)cc1` belongs “inactive”. `CCCCn1c(O)c(C(CC)=NCc2ccco2)c(=O)[nH]c1=O`: the Potency entry was “inactive”. Turning to `COc1ccc(S(=O)(=O)NCc2ccc(C(=O)N3CCC4(CC3)OCCO4)cc2)cc1`, the Potency result was “inactive”. The same measure, in the same setting: to `CCN(CC)CCOC(=O)c1cc2cc(COC)ccc2o1` belongs “inactive”; to `CN(C)CC1Oc2ccccc2OC1(O)c1ccccc1` (centres undefined), 0.398 µM (active).
